Composite z-score and z-score data for 14 molecules are collected here from PubChem BioAssay.

Assay [1] concerns PRMT1 (protein arginine N-methyltransferase 1). Kind of assay: PRMT1 binders on small-molecule microarrays, primary screen, biochemical, small-molecule microarray, 635 nm fluorescence (AID 1088).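 Also: binding of Prmt1 protein to compounds spotted on small-molecule microarray slides.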 Conditions: small-molecule microarray binding, higher = more signal.
A short description of assay [2]: yeast growth modulation, basal conditions, primary screen, YJM789 clinical isolate, OD600, 24 h (AID 1089).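 Also: growth of clinical yeast isolate S. cerevisiae YJM 789 seeded 1000 cells per well; test concentration not given here.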 Conditions: S. cerevisiae YJM789 growth, higher = more signal, called active from +8 up or from −8 down.
Assay [3] is described as follows: fission yeast growth modulation, primary screen, strain 972, OD600, 24 h, no modulator (AID 1090).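 Also: basal condition with compound alone and no growth modifier present; test concentration not given here.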 To be noted: S. pombe 972 growth, higher = more signal, called active from +8 up or from −8 down.
The nature of assay [4]: S. cerevisiae growth modulation with rapamycin, primary screen, strain BY4716, OD600, 96 h (AID 1091). Also: test concentration not given here. Conditions: higher = more signal, called active from +8 up or from −8 down.
For assay [5], the target named is Torsin-1A-interacting protein 2 (Homo sapiens) (UniProt Q8NFQ8). Kind of assay: LULL1 binders on small-molecule microarray, primary screen, cell lysate, human LULL1 lysate, 635/667 nm fluorescence (AID 1092).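 Also: probe is lysate of COS7 cells overexpressing human LULL1; score merges per-feature 667 nm fluorescence with signal-to-noise.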 Conditions: hLULL1 lysate binding, 635 nm fluorescence, higher = more signal.
Chain of Torsin-1A-interacting protein 2 (Homo sapiens) (Q8NFQ8 whole entry, looked up): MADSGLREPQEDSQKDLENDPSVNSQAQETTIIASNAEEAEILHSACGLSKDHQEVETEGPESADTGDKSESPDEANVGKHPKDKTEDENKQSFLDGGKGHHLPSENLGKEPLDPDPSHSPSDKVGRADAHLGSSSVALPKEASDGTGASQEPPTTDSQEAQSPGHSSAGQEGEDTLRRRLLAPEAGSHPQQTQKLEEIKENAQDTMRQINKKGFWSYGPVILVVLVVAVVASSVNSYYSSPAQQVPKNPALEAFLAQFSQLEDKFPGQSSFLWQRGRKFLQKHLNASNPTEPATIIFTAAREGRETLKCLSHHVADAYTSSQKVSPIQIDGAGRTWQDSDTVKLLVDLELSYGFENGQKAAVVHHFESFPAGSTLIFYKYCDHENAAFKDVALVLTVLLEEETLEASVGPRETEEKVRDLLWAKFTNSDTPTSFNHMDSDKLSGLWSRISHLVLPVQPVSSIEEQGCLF
The nature of assay [6]: E. coli growth modulation, two-sided OD650, primary screen, E. coli filamentation project, strain DRC41, 24 h (AID 1093).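 Also: MC1000 strain lacking acrAB efflux and sulA so SOS filamentation is blocked; test concentration not given here.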 To be noted: OD650, 24 h, higher = more signal, called active from +8 up or from −8 down.
Assay [7] in a line: small-molecule microarray binders of probe aLefty2, primary screen, biochemical, biotinylated probe, 635/667 nm fluorescence (AID 1094).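 Also: score merges spot fluorescence near 667 nm with spot signal-to-noise ratio.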 To be noted: higher = more signal.
Assay [8] relates to Noggin (protein binding on small-molecule microarray). Kind of assay: Noggin binders on small-molecule microarray, primary screen, biochemical, 635/667 nm fluorescence (AID 1095).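 Also: score merges 667 nm feature fluorescence with signal to noise over triplicate slides.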 To be noted: 635 nm fluorescence, higher = more signal.
Assay [9] has as its target Neurogenic locus notch homolog protein 3 (Homo sapiens) (UniProt Q9UM47). Kind of assay: NOTCH3 binders on small-molecule microarray, primary screen, biochemical, 635/667 nm fluorescence (AID 1096). To be noted: NOTCH3 binding, 635 nm fluorescence, higher = more signal.
Assay [10] is described as follows: small-molecule microarray binders of probe aEGFR, primary screen, biochemical, biotinylated probe, 635/667 nm fluorescence (AID 1097).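 Also: probe is a biotinylated anti-EGFR antibody binding compounds printed on slides; score combines fluorescence near 667 nm and signal to noise of each spot.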 To be noted: higher = more signal.

SMILES strings stand for the structures. Calls of active or inactive are those of the source.

Chain of Neurogenic locus notch homolog protein 3 (Homo sapiens) (Q9UM47 whole entry, looked up): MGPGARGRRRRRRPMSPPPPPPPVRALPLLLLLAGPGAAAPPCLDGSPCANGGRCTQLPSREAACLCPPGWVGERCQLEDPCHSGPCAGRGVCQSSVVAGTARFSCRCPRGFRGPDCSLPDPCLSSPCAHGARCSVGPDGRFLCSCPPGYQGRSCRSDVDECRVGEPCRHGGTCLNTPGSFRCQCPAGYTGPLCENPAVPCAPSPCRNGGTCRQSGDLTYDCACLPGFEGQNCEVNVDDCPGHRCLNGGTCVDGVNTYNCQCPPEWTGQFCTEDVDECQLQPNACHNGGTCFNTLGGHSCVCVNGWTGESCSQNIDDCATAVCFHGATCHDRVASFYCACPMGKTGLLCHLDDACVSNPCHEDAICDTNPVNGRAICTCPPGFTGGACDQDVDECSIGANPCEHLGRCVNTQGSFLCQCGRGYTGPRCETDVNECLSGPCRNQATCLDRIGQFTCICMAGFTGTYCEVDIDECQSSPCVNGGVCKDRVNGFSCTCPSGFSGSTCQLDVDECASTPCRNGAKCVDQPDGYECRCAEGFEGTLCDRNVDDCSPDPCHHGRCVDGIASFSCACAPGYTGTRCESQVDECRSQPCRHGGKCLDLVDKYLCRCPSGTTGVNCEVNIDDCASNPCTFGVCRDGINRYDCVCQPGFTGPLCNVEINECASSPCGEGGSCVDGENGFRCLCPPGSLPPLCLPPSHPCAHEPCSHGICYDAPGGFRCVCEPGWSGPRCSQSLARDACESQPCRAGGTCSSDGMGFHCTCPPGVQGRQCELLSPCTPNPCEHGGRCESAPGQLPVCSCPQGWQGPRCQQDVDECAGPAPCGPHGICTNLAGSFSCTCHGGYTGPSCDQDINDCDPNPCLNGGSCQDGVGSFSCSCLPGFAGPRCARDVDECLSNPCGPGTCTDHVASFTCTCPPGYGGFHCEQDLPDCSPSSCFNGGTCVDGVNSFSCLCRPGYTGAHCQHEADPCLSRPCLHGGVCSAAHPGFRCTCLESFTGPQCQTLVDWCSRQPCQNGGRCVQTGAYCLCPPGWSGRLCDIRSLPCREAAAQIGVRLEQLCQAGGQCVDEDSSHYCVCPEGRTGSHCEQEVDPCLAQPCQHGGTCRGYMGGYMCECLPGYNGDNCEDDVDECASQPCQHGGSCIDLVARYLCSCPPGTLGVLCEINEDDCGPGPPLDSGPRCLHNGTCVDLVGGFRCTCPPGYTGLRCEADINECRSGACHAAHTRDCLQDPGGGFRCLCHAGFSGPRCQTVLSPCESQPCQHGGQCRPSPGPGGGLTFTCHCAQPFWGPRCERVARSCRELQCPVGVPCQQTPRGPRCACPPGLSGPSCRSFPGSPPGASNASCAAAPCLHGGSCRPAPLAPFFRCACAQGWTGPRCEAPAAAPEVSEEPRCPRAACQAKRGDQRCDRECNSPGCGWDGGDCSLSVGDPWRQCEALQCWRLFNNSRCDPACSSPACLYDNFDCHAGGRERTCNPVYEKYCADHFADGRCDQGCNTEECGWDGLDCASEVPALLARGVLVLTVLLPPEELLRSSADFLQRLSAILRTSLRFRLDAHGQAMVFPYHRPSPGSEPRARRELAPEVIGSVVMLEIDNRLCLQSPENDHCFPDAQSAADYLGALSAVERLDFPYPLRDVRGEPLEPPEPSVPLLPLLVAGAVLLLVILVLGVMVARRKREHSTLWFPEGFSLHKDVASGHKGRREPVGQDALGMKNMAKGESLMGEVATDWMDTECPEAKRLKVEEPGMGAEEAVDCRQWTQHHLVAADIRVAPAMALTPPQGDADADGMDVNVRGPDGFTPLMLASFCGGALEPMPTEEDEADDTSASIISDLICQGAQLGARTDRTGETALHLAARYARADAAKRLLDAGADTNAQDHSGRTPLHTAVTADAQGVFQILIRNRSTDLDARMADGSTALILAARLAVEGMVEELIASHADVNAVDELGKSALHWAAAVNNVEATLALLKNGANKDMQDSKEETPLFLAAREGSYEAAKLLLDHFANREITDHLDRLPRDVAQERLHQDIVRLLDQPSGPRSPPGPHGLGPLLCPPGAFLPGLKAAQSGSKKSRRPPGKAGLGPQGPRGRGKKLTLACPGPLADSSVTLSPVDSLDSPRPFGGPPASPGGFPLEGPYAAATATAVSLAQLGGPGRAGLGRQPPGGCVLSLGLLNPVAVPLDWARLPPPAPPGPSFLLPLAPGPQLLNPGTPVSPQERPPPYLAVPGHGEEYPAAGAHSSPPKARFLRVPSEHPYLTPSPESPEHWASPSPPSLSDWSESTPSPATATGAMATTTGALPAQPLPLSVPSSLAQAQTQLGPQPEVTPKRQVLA

As for `CN1C(=O)C2C(C1=O)C1C=C(CCCO)C2C(c2cccs2)N1C` (stereo not given), the composite z-score in [1] was -0.214; in [5] it was 2.69; in [7], -0.384; in assay [8], -0.4; in assay [9] it was -0.553; in assay [10] it was -0.385. Also, the z-score in assay [2] is -0.68 (inactive); in assay [3], -0.149 (inactive); in assay [4] it was -0.113 (inactive); in [6], 0.729 (inactive).

With `CC(C)C[C@@H]1NC(=O)[C@H]2C[C@@H](C(=O)NCCCCCCNC(=O)CS)[C@@H](c3cccc(OCCO)c3)N2C1=O`, the composite z-score in assay [1] was 1.4; in assay [5] it was 2.85; in assay [7] it was -0.108; in assay [8], 1.7; in assay [9], 1.04; in assay [10], 0.0798. In addition, the z-score in assay [2] was -2 (inactive); in [3], 0.251 (inactive); in [4], 0.24 (inactive); in [6], 0.645 (inactive).

With `CN(C)CCCNC(=O)[C@@]1(Cc2ccccc2I)c2ccccc2C(=O)N(Cc2ccccc2C(F)(F)F)[C@H]1c1ccc(CO)cc1`, the composite z-score in assay [1] is 1.05; in assay [5], 3.45; in [7], -0.16; in [8], -1.16; in assay [9] it was -0.848; in assay [10], -0.295. For the same molecule, the z-score in [2] is -0.0554 (inactive); in [3], -19.8 (active); in assay [4], -2.58 (inactive); in assay [6], -0.971 (inactive).

Take `COCCOC(=O)N1C(=O)[C@@]2(c3cc(C#CCNC(N)=O)ccc31)[C@H](c1ccc(O)cc1)N1[C@H](c3ccccc3)[C@H](c3ccccc3)OC(=O)[C@H]1[C@@H]2C(=O)NC[C@H](O)c1ccccc1`: the composite z-score was found to be 1.55 in [1]; 1.62 in assay [5]; 0.434 in [7]; 0.664 in assay [8]; 1.06 in assay [9]; 0.0586 in assay [10]. Moreover, the z-score in assay [2] was 0.71 (inactive); in [3], 1.2 (inactive); in [4] it was 0.611 (inactive); in [6], -0.675 (inactive).

For the molecule `CCCCCCCCCCC(O)C1C=CC2C(=O)N(Cc3ccccc3)C(=O)C2N1n1cnnc1` (stereo not given), the composite z-score in assay [1] is 1.14; in assay [5], 2.75; in assay [7], 0.326; in [8] it was -0.331; in assay [9], 0.55; in assay [10], 0.0773. Also, the z-score in assay [2] is 0.187 (inactive); in assay [3], -0.25 (inactive); in assay [4] it was -0.976 (inactive); in assay [6], -1.45 (inactive).

With `COCCOC(=O)N1C(=O)[C@@]2(c3cc(C#CCC(C(=O)OC)C(=O)OC)ccc31)[C@H](c1ccccc1OCCO)N1[C@H](c3ccccc3)[C@H](c3ccccc3)OC(=O)[C@H]1[C@@H]2C(N)=O`, the composite z-score in [1] was 1.17; in [5], 2.74; in assay [7], 0.0074; in assay [8] it was 0.726; in assay [9] it was 1.1; in assay [10], -0.0346. In addition, the z-score is 1.47 (inactive) in assay [2], 0.951 (inactive) in assay [3], 4.79 (inactive) in assay [4] and 1.12 (inactive) in assay [6].

For `C=CC[C@@]1(C(=O)N2CCOCC2)N=C(c2ccc(OCCCO)cc2)O[C@@H]1c1ccccc1N=[N+]=[N-]`, the composite z-score in assay [1] turned out to be 1.54; in assay [5], 3.41; in assay [7], 0.362; in assay [8], 0.998; in assay [9], 1.13; in assay [10], 0.353. Further, the z-score in [2] was -1.27 (inactive); in assay [3] it was -1.02 (inactive); in assay [4], 0.811 (inactive); in [6], 0.639 (inactive).

For `COc1ccc(C#Cc2ccc3c(c2)[C@]2(C(=O)N3)[C@H](c3ccc(O)cc3)N3[C@H](c4ccccc4)[C@H](c4ccccc4)OC(=O)[C@H]3[C@@H]2C(=O)NC[C@H](O)c2ccccc2)cc1`, the composite z-score in assay [1] is 0.958; in [5], 2.17; in assay [7], -0.0778; in assay [8], 0.897; in [9], 1.01; in [10], 0.0221. Moreover, the z-score is 2.29 (inactive) in assay [2], 0.241 (inactive) in assay [3], 1.75 (inactive) in assay [4] and 0.864 (inactive) in [6].

Regarding `O=C(O)[C@@]1(Cc2ccccc2)N=C(c2ccc(OCCCO)cc2)O[C@H]1c1ccccc1`, the composite z-score is 1.48 in [1]; 2.42 in assay [5]; -0.126 in [7]; 0.454 in [8]; 0.793 in assay [9]; -0.184 in assay [10]. Besides, the z-score in [2] was 0.552 (inactive); in assay [3] it was -0.93 (inactive); in assay [4], 0.115 (inactive); in assay [6], 0.625 (inactive).

In the case of `COc1ccccc1CN1C(=O)c2ccccc2[C@@H](C(=O)NCCN2CCOCC2)[C@@H]1c1ccc(CO)cc1`, the composite z-score in assay [1] is 0.663; in assay [5], 3.32; in [7], -0.0948; in assay [8], 0.025; in assay [9] it was 0.209; in assay [10], -0.156. The z-score in assay [2] is -0.884 (inactive); in [3], 0.067 (inactive); in assay [4], -0.805 (inactive); in assay [6] it was 0.339 (inactive).

In the case of `COc1ccc([Si](C)(C)[C@@H]2[C@@H](CC(=O)N3CCC[C@H]3CO)O[C@]3(C(=O)N(C)c4c(Br)cc(C)cc43)[C@H]2C)cc1`, the composite z-score in assay [1] is 1.32; in assay [5] it was 2.52; in assay [7], -0.0657; in assay [8] it was 0.804; in [9], 0.93; in assay [10], -0.0831. Besides, the z-score is -1.69 (inactive) in assay [2], -0.328 (inactive) in assay [3], -0.827 (inactive) in [4] and -0.861 (inactive) in [6].

As for `COC(=O)[C@@]1(Cc2ccccc2)[C@H]2c3cc(C(=O)N(C)C)n(Cc4cc(C)n(C)n4)c3C[C@H]2CN1C(=O)c1ccccc1`, the composite z-score in assay [1] was 0.0423; in [5], 3.96; in [7], 0.0382; in [8], -0.127; in [9], 0.809; in assay [10], 0.238. In addition, the z-score in [2] is -0.571 (inactive); in assay [3], -0.528 (inactive); in [4], -0.649 (inactive); in assay [6], -0.564 (inactive).

As to `C=C[C@@H](COC(C)=O)N(Cc1ccccc1[N+](=O)[O-])S(=O)(=O)c1ccc(Br)cc1`, the composite z-score is 0.61 in assay [1]; 1.43 in assay [5]; -0.297 in assay [7]; 1.1 in assay [8]; 0.945 in assay [9]; 0.212 in assay [10]. Moreover, the z-score is -3.84 (inactive) in [2], -2.76 (inactive) in [3], -0.748 (inactive) in assay [4] and 1.91 (inactive) in assay [6].

Consider `C[C@H]1NC(=O)[C@H](Cc2ccccc2)NC(=O)[C@@]23C(=O)N[C@@H](Cc4ccccc4)C2[C@H](C)[C@@]2(C)O[C@H]2C3/C=C/C/C=C\CNC1=O` (stereo not given in full), for which the composite z-score in assay [1] was -0.839; in assay [5] it was -1.32; in [7] it was -0.0724; in assay [8], -0.389; in assay [9], -0.795; in assay [10], -0.183. Further, the z-score in assay [2] was 0.967 (inactive); in assay [3], 0.266 (inactive); in assay [4], 0.865 (inactive); in assay [6], 1 (inactive).
